High-throughput results from PubChem BioAssay.
Sampled rows, rich in hits. Any-hit rate of the full collection: about 12%.
G9a block: G9a (human) methyltransferase inhibition; Q96KQ7; hit rate 8.8% among 350,000; G9a H3K9 monomethylation, AlphaScreen, 2 h; Potency, µM (titrated, usually from 102 µM), usual class: inhibitors; also: nearly all actives have a fitted effect of over 75% in size
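Signal arises when biotinylated H3K9 peptide, once monomethylated, bridges streptavidin donor and antibody-captured acceptor beads. Enzyme at 20 nM was preincubated 15 min with test compounds; peptide 500 nM and SAM 20 uM then reacted for 2 h.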
JMJD2A Tudor: JMJD2A Tudor domain (human) inhibition | AlphaScreen JMJD2A-Tudor / H3K4me3 peptide binding | Potency, µM (highest dose often 114 µM), hits mostly inhibitors | hit rate 4.4% among 390,000 | AID 504339; also: nearly all actives have a fitted effect of over 50% in size
BAZ2B block: BAZ2B (human) inhibition; Q9UIF8; Potency, µM (top dose mostly 114 µM), usual class: inhibitors; AlphaScreen BAZ2B-H3K14Ac peptide displacement; hit rate 4.4% among 360,000; also: nearly all actives have a fitted effect of over 60% in size
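AlphaScreen displacement of biotin-H3(5-23)K14Ac peptide (50 nM final) from BAZ2B (50 nM final) in PBS pH 7.4, 0.01% Tween-20; complex preformed 30 min RT, then compounds (top 110 uM) 30 min RT, beads 20 min dark.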
L3MBTL1 block: inhibitors of human L3MBTL1. Q9Y468. AID 485360. Potency, µM (series often up to 57.1 µM), hits mostly inhibitors. hit rate 0.66% among 230,000. AlphaScreen L3MBTL1–H3K9me1 peptide binding; also: nearly all actives have a fitted effect of over 60% in size
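Displacement of a biotinylated histone H3(1-15) peptide monomethylated at Lys9 (75 nM) from L3MBTL1 (50 nM) was measured by AlphaScreen after a 30 min room-temperature compound incubation; cefsulodin titration served as intraplate control.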
HP1b binding inh: inhibitors of HP1-beta chromodomain binding to methylated histone tails; Potency, µM (titrated, usually from 114 µM), usual class: inhibitors; AID 540317; hit rate 0.56% among 390,000; P83916; AlphaScreen HP1-beta / biotin-H3K9me3 peptide binding; also: nearly all actives have a fitted effect of over 70% in size
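AlphaScreen: HP1-beta (50 nM) preformed 30 min with biotin-H3(1-18)K9me3 peptide (50 nM) in PBS pH 7.4, 0.01% Tween-20. Compound added for 30 min at RT, then streptavidin donor/nickel chelate acceptor beads (10 ug/mL) for 30 min.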
Sfp inh: inhibitors of Bacillus subtilis Sfp phosphopantetheinyl transferase; Biochemical Sfp PPTase activity, qHTS; hit rate 3.5% among 310,000; AID 1490; Q9F4F7; Potency, µM, hits mostly inhibitors;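 also: the enzyme is Sfp with the accession as filed and its product quenches rhodamine fluorescence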
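Fluorescence-quenching assay: 15 nM Sfp-PPTase preincubated 15 min at room temperature with compound, then 5 uM rhodamine-CoA and 12.5 uM BHQ-2-labelled YbbR peptide added. Fluorescence (ex 525/em 598 nm) read at start and after 30 min; difference gives rate.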
Numbers stand for hits; – = inactive; ? = inconclusive; · = no result shown; [ ] = another dose, or the depositor's remark. Calls follow the shape of the dose curve; as a rule, active = well fitted curve in the direction sought with a large enough effect; inconclusive = small, poorly fitted or top-dose-only effect, or another doubt; inactive = no such curve, though single readings can be large; an effect the other way counts as inactive or inconclusive.

SMILES	G9a block	JMJD2A Tudor	BAZ2B block	L3MBTL1 block	HP1b binding inh	Sfp inh
COC(=O)[C@]1(C)N[C@H](c2ccc(-c3ccc(Cl)c(Cl)c3)c(OC)c2)[C@@H]2C(=O)N(C)C(=O)[C@@H]21	?	89µM	–	–	–	·
COc1ccc(COC2OC[C@]3(C)[C@H]4C5=C(CN3C(=O)OC(C)(C)C)[C@H](C)C(CO)C(CO)C5CC[C@@H]24)cc1 (stereo partly specified)	·	·	·	·	·	–
CC(=O)c1sc(N/N=C\c2ccc(Br)cc2)nc1C	–	–	–	–	–	–
COc1cccc(OCc2cc(=O)n3cc(C)sc3n2)c1	–	–	–	·	–	·
COc1ccccc1C1Nc2cccc3cccc(c23)N1	?	50µM	50µM	·	?	56µM
CCCc1[nH]n(-c2ccc([N+](=O)[O-])cc2)c(=O)c1C=NCCCn1ccnc1	–[12.7 µM]	–	50.1µM	–	–	–
O=C(NCC(O)CO)c1csc(Nc2cccc3ccccc23)n1 (stereo unspecified)	39.8µM	–	?	–	–	–
CCCCCCCCCCCCOCCCN	–[12.7 µM]	·	·	·	·	–
Cc1cc(/C=C(\C#N)c2nc3ccccc3[nH]2)c(C)n1C	–	–	–	–	–	–
Cc1cc(C)c(NC(=O)C2=CCN(S(=O)(=O)c3ccc(F)cc3)CC2)c(C)c1	?	–	–	–	–	–
CCN1C(=O)c2ccccc2S(=O)(=O)c2ccc(C(=O)NCc3ccccc3)cc21	–	–	–	·	–	·
O=c1c2cc(F)ccc2[nH]c(=S)n1CCCN1CCOCC1	50.1µM	–	–	–	–	–
CN(C)c1ccc(CNC(=O)CCCN2C(=O)c3cccnc3Oc3ccc(Cl)cc32)cc1	11.2µM	?	?	·	–	·
C=CCNC(=S)Nc1ccc(C(N)=O)cc1	?	–	–	–	–	–
CCn1nc([N+](=O)[O-])c(C(C#N)c2nc3cc(C(F)(F)F)ccc3s2)c(Cl)c1=O (stereo unspecified)	11.2µM	28.2µM	11.2µM	·	22.4µM	–
c1cc2c(cc1NC1CCCCCC1)OCO2	7.9µM	50µM	40µM	·	?	?
C=CCCC(=O)Nc1nc(C)c(-c2csc(Nc3cc(Cl)ccc3OC)n2)s1	?	?	?	–	–	–
O=C(COc1ccc(Br)cc1Cl)NCCCN1CCOCC1	–	–	–	·	–	–
COc1cccc(/C=C(\C#N)C(=O)Nc2ccc(NC(C)=O)cc2)c1OC	–	–	–	·	–	·
O=C(O)c1ccccc1/C=N/Nc1nc(N2CCCCC2)nc(N2CCCCC2)n1	–	·	–	–	·	–
Cc1cc2ccccn2c1C(=O)c1nc(NCc2ccccc2)ncc1Cl	–	?	?	?	–	–
Cc1nc(-c2ccc(Cl)cc2)sc1CCNC(=O)C(=O)Nc1ccc(F)cc1F	–	–	–	·	–	·
CC1CSc2nc3sc4c(c3c(=O)n21)CCCC4 (stereo unspecified)	20µM	–	–	–	–	?
COc1ccc(-c2csc(NC(=O)CN3C(=O)NC4(CCCC4)C3=O)n2)cc1OC	56µM	–	–	–	–	·
Cc1noc(C)c1C(=O)N1CCC2(CCN(Cc3cc(C(F)(F)F)cc(C(F)(F)F)c3)CC2)CC1	–[12.7 µM]	·	·	·	·	–
COc1ccc(-c2onc(C)c2C)cc1S(=O)(=O)NCCc1ccco1	?	?	50.1µM	·	–	–
NC(C(=O)O)[C@H](O)C(=O)O (stereo partly specified)	–	·	·	·	·	56µM
COC(=O)c1c(NC(NC(=O)C(C)C)C(Cl)(Cl)Cl)sc2c1CCC2 (stereo unspecified)	?	–	–	–	–	50µM
CCOC(=O)C1CCCN(C(=O)c2c(C)nn(-c3ccc(F)cc3)c2-n2cccc2)C1 (stereo unspecified)	–	–	–	·	–	·
